Assay outcomes deposited in PubChem by National Center for Advancing Translational Sciences (NCATS).
Shown are actives, neighbours in structure and some others; about 18% of the full set was active somewhere.
DT40 TDP1 no CPT – qHTS for Inhibitors of human tyrosyl-DNA phosphodiesterase 1 (TDP1): qHTS in cells in absence of CPT | Potency, µM (highest dose often 46.2 µM), most hits filed as inhibitors | 420,000 tested, 15% active | DT40 Tdp1-/- hTDP1 cells, no CPT, ATP luminescence, 48 h; note: nearly all actives have a fitted effect of over 55% in size
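Cells were dispensed at 400 per well, compounds added by pin tool, plates incubated ≥48 hr at 37 °C, then CellTiter-Glo added for 30 min at room temperature before luminescence reading. Line: DT40 Tdp1-/- complemented with hTDP1; camptothecin omitted.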
DT40 TDP1 CPT – DT40-hTDP1 cell growth loss with CPT. Potency, µM (doses to about 46.2 µM), usual class: inhibitors. AID 686979. chicken DT40 Tdp1-/-;hTDP1 cells + 20 nM CPT, ATP luminescence, 48 h. 420,000 tested, 12% active; note: nearly all actives have a fitted effect of over 55% in size
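Chicken DT40 Tdp1-/- cells stably complemented with human TDP1 were seeded at 400 cells/well in medium containing 20 nM camptothecin, exposed to pin-transferred compounds, and grown at 37 °C for at least 48 hr. Viability was read as ATP luminescence.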
PLK1 PBD block – inhibitors of human PLK1 polo-box domain binding; 360,000 tested, 2.8% active; Potency, µM, actives largely listed as inhibitors; Plk1 PBD binding of FITC phosphopeptide, fluorescence polarization; P53350; note: series mostly up to about 57 µM; nearly all actives have a fitted effect of over 65% in size
Target sequence (P53350 whole entry, looked up, the tested form may be a part): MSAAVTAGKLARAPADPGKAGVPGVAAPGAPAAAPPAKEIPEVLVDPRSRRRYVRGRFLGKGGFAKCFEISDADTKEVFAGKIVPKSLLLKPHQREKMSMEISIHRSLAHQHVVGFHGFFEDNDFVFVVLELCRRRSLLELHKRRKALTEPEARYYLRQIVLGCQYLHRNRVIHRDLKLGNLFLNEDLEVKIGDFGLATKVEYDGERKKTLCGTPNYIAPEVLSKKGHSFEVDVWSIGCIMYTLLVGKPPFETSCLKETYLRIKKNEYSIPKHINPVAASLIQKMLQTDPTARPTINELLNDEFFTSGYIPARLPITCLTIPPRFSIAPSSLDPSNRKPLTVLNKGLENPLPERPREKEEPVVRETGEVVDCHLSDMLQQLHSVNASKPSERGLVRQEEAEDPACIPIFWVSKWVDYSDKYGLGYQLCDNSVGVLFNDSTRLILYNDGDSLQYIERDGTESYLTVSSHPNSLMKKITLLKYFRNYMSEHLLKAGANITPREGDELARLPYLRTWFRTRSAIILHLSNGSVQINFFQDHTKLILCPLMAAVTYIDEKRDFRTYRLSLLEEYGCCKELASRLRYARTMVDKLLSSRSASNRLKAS
GCN5L2 inh – inhibitors of human GCN5L2 histone acetyltransferase; Q92830; GCN5L2 HAT assay, ThioGlo1 CoA-SH fluorescence; Potency, µM (doses to about 58.9 µM), hits mostly inhibitors; 390,000 tested, 0.21% active
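Free CoA generated was detected with ThioGlo1 (50uM) fluorescence at Ex340nm/Em540nm, read immediately and after 20 min at room temperature. Enzyme, 20 nM in HEPES pH 7.5 buffer, saw compounds 15 min before adding 75uM H3(1-25) peptide and 70uM acetyl-CoA.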
TDP1 block – blocks human tyrosyl-DNA phosphodiesterase 1; recombinant TDP1, AlphaScreen DNA substrate cleavage; Potency, µM (titrated, usually from 130 µM), hits mostly inhibitors; 350,000 tested, 0.28% active; AID 485290; note: nearly all actives have a fitted effect of over 40% in size
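Compounds were preincubated with Tdp1 (1 nM final) for 15 min at room temperature before substrate (15 nM final) started a 5 min reaction; beads (10 ug/ml final) were then added for 10 min before AlphaScreen detection.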
VDR inh – inhibitors of human vitamin D receptor | VDR-SRC2-3 peptide fluorescence polarization, 2 h | Potency, µM, most hits filed as inhibitors | 400,000 tested, 0.93% active
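Compounds are added to VDR with labelled SRC2-3 coactivator peptide and held 2 h at room temperature. Inhibition of the VDR–peptide interaction is then read as a change in fluorescence polarization.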
Of the large screens only hits and unclear results are named; the others gave an inactive call. Calls come from the whole dose curve; as a rule, active = well fitted curve in the direction sought with a large enough effect; inconclusive = small, poorly fitted or top-dose-only effect, or another doubt; inactive = no such curve, though single readings can be large; an effect the other way counts as inactive or inconclusive.

COC1=CC(=O)OC(c2ccccc2C(F)(F)F)C1 (stereo unspecified)	none (no result: GCN5L2 inh, TDP1 block, VDR inh)
NNc1nc(-c2ccccc2Cl)nc2sc3c(c12)CCCC3	DT40 TDP1 no CPT inconclusive, DT40 TDP1 CPT inconclusive
CC(=O)N/C(=C\c1ccccc1)C(=O)OCC(=O)NC(=O)c1ccccc1	none
CN(CC(=O)Nc1ccc(F)cc1)C(=O)c1ccc2ccccc2n1	none
COc1cc(C2c3cc4c(cc3OC(N3CCCC3)C2C)OCO4)cc(OC)c1O (stereo unspecified)	DT40 TDP1 no CPT 16µM, DT40 TDP1 CPT inconclusive (no result: GCN5L2 inh, TDP1 block)
COC(=O)c1c(C)[nH]c(C(=O)COc2ccc3ccc(=O)oc3c2)c1C	DT40 TDP1 no CPT 9.2µM, DT40 TDP1 CPT inconclusive (no result: TDP1 block)
CC(=O)c1c(-c2ccccc2)c2cc([N+](=O)[O-])ccc2[nH]c1=O	DT40 TDP1 no CPT 15µM, DT40 TDP1 CPT inconclusive (no result: TDP1 block)
C[C@]12c3[nH]c4ccccc4c3CCN1C(=O)C(CC(=O)NCC13CC4CC(CC(C4)C1)C3)C[C@@H]2C(=O)N1CCOCC1 (stereo partly specified)	DT40 TDP1 no CPT 23µM, DT40 TDP1 CPT 16µM
CSc1ncccc1C(=O)OCC(=O)c1[nH]c(C)c(C(C)=O)c1C	DT40 TDP1 no CPT inconclusive, DT40 TDP1 CPT 18µM
COc1ccc(-c2coc3c(OC)c(OC)cc(O)c3c2=O)cc1	DT40 TDP1 no CPT inconclusive, DT40 TDP1 CPT inconclusive (no result: PLK1 PBD block)
COc1ccc2nc3oc(C(=O)NC4CCN(Cc5ccccc5)CC4)cc3cc2c1	DT40 TDP1 no CPT 18µM, DT40 TDP1 CPT 18µM
Cc1nc2ccccc2nc1C	none (no result: PLK1 PBD block, GCN5L2 inh, TDP1 block, VDR inh)
CCOC(=O)c1cc(-c2ccccc2)sc1NC(=S)Nc1cc(C)ccn1	DT40 TDP1 no CPT 10µM, DT40 TDP1 CPT inconclusive
N#CC[C@H](Cc1ccccc1)N1CC[C@@H](NC(=O)OCc2ccccc2)CCC1=O	DT40 TDP1 no CPT inconclusive, DT40 TDP1 CPT inconclusive (no result: TDP1 block)
CC(=O)Nc1ccc(C=NNc2ccc(S(=O)(=O)Nc3ccccc3C(=O)O)cc2[N+](=O)[O-])cc1	PLK1 PBD block 21µM, GCN5L2 inh inconclusive, VDR inh inconclusive
O=C(Nc1cc(C(F)(F)F)ccc1N1CCOCC1)c1ccc(F)cc1	none
COc1ccc(-c2nnn(CC(=O)N(Cc3ccc(F)cc3)C(C(=O)NC3CCCC3)c3ccc(F)cc3)n2)cc1 (stereo unspecified)	DT40 TDP1 no CPT inconclusive, DT40 TDP1 CPT 21µM (no result: GCN5L2 inh, TDP1 block)
C[C@H](CO)N1C[C@H](C)[C@@H](CN(C)C(=O)Nc2cccc(F)c2)Oc2ncc(Br)cc2C1=O	none (no result: GCN5L2 inh, TDP1 block, VDR inh)
O=C(Oc1ccccc1)N1CCC2(CC1)CCN(c1ccncc1)CC2	DT40 TDP1 no CPT 14.6µM, DT40 TDP1 CPT 14.6µM (no result: PLK1 PBD block, TDP1 block)
C[C@H](CN1CCCC1)C(=O)c1ccc(C(F)(F)F)cc1	none (no result: PLK1 PBD block, GCN5L2 inh, TDP1 block, VDR inh)
Clc1ccc(CCNc2ncnc3c2c(-c2ccccc2)cn3-c2ccccc2)cc1	DT40 TDP1 no CPT inconclusive, DT40 TDP1 CPT inconclusive (no result: PLK1 PBD block)
COc1ccc(CC(=O)Nc2cc(NC(=O)Cc3ccc(OC)c(OC)c3)cc(C(=O)O)c2)cc1OC	none
O=C(Cc1ccc(S(=O)(=O)N2CCOCC2)s1)NCCOc1ccccc1	none (no result: TDP1 block)
Cc1ccc(OCCOc2cccc3ccc(C)nc23)c([N+](=O)[O-])c1	DT40 TDP1 no CPT 16µM, DT40 TDP1 CPT inconclusive
CC(=O)Nc1ccc(C=NNc2ccc([N+](=O)[O-])cc2S(=O)(=O)Nc2ccccc2C(=O)O)cc1	PLK1 PBD block inconclusive, GCN5L2 inh inconclusive, VDR inh inconclusive
CCC(=O)Nc1cc(OC)c(NC(=O)c2ccccc2)cc1OC	none
CC(=O)c1cccc(NC(=O)Nc2ccc3c(c2)N(C)C(=O)CS3)c1	DT40 TDP1 no CPT 16µM, DT40 TDP1 CPT 16µM
O=C(C[C@@H]1C/C=C\CCCC(=O)OC[C@@H]2CCCN2C1=O)N[C@@H](CO)Cc1ccccc1	none
COc1ccc(NC(=O)c2cc(C)nc3c2c(C)nn3-c2ccc(C)cc2)cc1OC	DT40 TDP1 no CPT 15µM, DT40 TDP1 CPT inconclusive (no result: PLK1 PBD block)
